An excerpt weighted towards active compounds, which were near 4.2% of everything screened.
FBA Mtb inh: Mtb FBA enzyme inhibitors, primary screen, biochemical, fluorescence, strain H37Rv. Fructose-bisphosphate aldolase (Mycobacterium tuberculosis (strain ATCC 25618 / H37Rv)), …. purified M. tuberculosis FBA, fluorescence read-out. inhibition, % at 1 µM. 360,000 compounds, 2.3% hits. AID 588726, 2011;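 further: 0% = vehicle and 100% = reference inhibitor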
Target sequence (P9WQA3 whole entry, looked up): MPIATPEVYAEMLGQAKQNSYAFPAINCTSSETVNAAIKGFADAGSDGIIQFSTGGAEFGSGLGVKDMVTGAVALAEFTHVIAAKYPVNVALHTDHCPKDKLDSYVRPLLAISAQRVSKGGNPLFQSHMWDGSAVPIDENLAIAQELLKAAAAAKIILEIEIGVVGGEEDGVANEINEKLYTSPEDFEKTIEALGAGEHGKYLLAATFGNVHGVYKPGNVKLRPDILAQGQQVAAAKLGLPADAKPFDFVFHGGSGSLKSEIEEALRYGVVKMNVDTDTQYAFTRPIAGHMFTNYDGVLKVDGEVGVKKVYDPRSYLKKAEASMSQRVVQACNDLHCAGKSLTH
PrPC surface inh: inhibitors of human cell surface prion protein PrPC, primary screen, cell-based, TR-FRET; Major prion protein (Homo sapiens), P04156; TR-FRET read-out; inhibition, % at 13.8 µM; 370,000 compounds, 0.43% hits; AID 720596, 2013; in the data active means inhibition above about 24%; further: 0% = median of the test wells and 100% = reference compound wells
BJeLR viability: MLPCN primary cell-based screen for lethality selective to Ras in HRASV12 cells; BJeLR (HRASV12) viability, CellTiter-Glo ATP luminescence, 48 h; inhibition, % (concentration not given with the values); 300,000 compounds, 0.17% hits; in the data active means inhibition above about 50%
RecA intein inh: Mtb RecA intein splicing inhibitors, primary screen, biochemical, fluorescence, HTS. cell-free RecA intein splicing. 290,000 compounds, 0.75% hits. inhibition, % (no concentration beside the values); in the data active means inhibition above about 30%;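 further: 0% = vehicle wells and 100% = reference inhibitor control wells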
GDH-TPI counter-1: GDH-TPI coupling enzyme inhibitors, primary screen, artefact control for M. tuberculosis FBA inhibitor project, biochemical, absorbance, full deck; inhibition, % at 4.8 µM; GDH-TPI coupled enzyme counterscreen, NADH absorbance; 360,000 compounds, 1.2% hits; in the data active means inhibition above about 30%;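 further: 0% = DMSO wells and 100% = wells lacking the enzyme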
Mtb FBA inh conf: M. tuberculosis aldolase blockers, biochemical, fluorescence, strain H37Rv, confirmation; shares compounds with FBA Mtb inh; purified M. tuberculosis FBA, fluorescence read-out; inhibition, % at 1 µM; 5,600 compounds, 78% hits; AID 651616, 2012;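 further: 0% = vehicle wells and 100% = reference inhibitor wells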
GDH-TPI counter-2: GDH-TPI coupling enzyme inhibitors, artefact control for M. tuberculosis FBA inhibitor project, biochemical, fluorescence, high throughput; shares compounds with FBA Mtb inh; GDH-TPI coupled enzyme counterscreen; inhibition, % at 1 µM; 5,600 compounds, 81% hits; AID 652141, 2013; in the data active means inhibition above about 10%
* = called active by the depositor. Unless noted, no stated cut-off is given here; in the data, active means inhibition above about 27%; inactive means the rest.

COC(=O)C1=CN(Cc2ccc(OC)cc2)C=C(C(=O)OC)C1c1cc(OC)c(OC)c(OC)c1 was read as FBA Mtb inh 48*, BJeLR viability 1, RecA intein inh -17, GDH-TPI counter-1 1, Mtb FBA inh conf 88* and GDH-TPI counter-2 64*.
CCn1c(SCC(=O)Nc2ccc(C(=O)OC)cc2)nnc1-c1cccc(Cl)c1 was read as PrPC surface inh 1.
N#Cc1ccc(OCC(=O)NNC(=O)C2CCCCC2)cc1 was read as FBA Mtb inh 30*, PrPC surface inh 0, GDH-TPI counter-1 8, Mtb FBA inh conf 2 and GDH-TPI counter-2 0.
Screening C=C(C)CSc1cc(C)c(C#N)c2nc3ccccc3n12 returned FBA Mtb inh 17, PrPC surface inh -13, BJeLR viability -4, RecA intein inh -98 and GDH-TPI counter-1 -2.
For Cc1cccc(C(=O)Nc2scc(-c3ccc(Br)cc3)c2C(=O)O)c1 the results were FBA Mtb inh -2, PrPC surface inh 6, BJeLR viability 11, RecA intein inh 2 and GDH-TPI counter-1 -2.
Screening O=C(O)c1cc(Cl)nc2ccccc12 returned FBA Mtb inh -4, PrPC surface inh -4, BJeLR viability 0, RecA intein inh 1 and GDH-TPI counter-1 -14.
`Cc1ccc(-c2nc3ncccc3o2)cc1NC(=O)Cc1ccc(Cl)cc1` gave FBA Mtb inh -3, PrPC surface inh 11, BJeLR viability -4, RecA intein inh 2 and GDH-TPI counter-1 -1.
C[C@H](O)[C@@H]1C(=O)N2CCc3c([nH]c4c(-c5ccccc5)cccc34)[C@@H]2C[C@@H]1N(C)C(=S)Nc1ccc(C#N)cc1 was read as PrPC surface inh -14.
Screening COC(=O)c1ccc(C(=O)OC)c(N)c1 returned RecA intein inh -95.
Clc1ccccc1-c1nnc2sc(-c3ccc4c(c3)OCO4)nn12 was read as FBA Mtb inh 28*, PrPC surface inh 4, BJeLR viability -23, RecA intein inh 1, GDH-TPI counter-1 10, Mtb FBA inh conf active and GDH-TPI counter-2 active.
`O=c1cc(CCl)[nH]c2nc3ccccc3n12` gave FBA Mtb inh 47*, PrPC surface inh -5, BJeLR viability -1, RecA intein inh 6, GDH-TPI counter-1 21, Mtb FBA inh conf 169* and GDH-TPI counter-2 112*.
`N#Cc1cc2c(=O)n3ccccc3nc2n(-c2ccc(Cl)cc2)c1=O` gave FBA Mtb inh 49*, PrPC surface inh -3, RecA intein inh -125, GDH-TPI counter-1 2, Mtb FBA inh conf 10 and GDH-TPI counter-2 -5.
For O=C(NCc1ccc(Cl)cc1)c1ccc2ccccc2n1 the results were FBA Mtb inh 65*, PrPC surface inh 15, BJeLR viability 8, RecA intein inh -1, GDH-TPI counter-1 -2, Mtb FBA inh conf 137* and GDH-TPI counter-2 118*.
Cc1ccc(NC(=O)OC2CCC23CCCCC3)cc1 (stereo unspecified) was read as PrPC surface inh 5.
Screening Cc1ccccc1N(C(=O)c1snc(C(N)=O)c1N)C(C(=O)NCC1CCCO1)c1ccc(F)cc1 (stereo unspecified) returned FBA Mtb inh 55*, PrPC surface inh -8, BJeLR viability -3, RecA intein inh -4, GDH-TPI counter-1 0, Mtb FBA inh conf 3 and GDH-TPI counter-2 0.
For COc1ccc(-c2cc(=O)c3cc(F)ccc3[nH]2)cc1 the results were FBA Mtb inh 31*, PrPC surface inh 5, BJeLR viability 1, RecA intein inh 1, GDH-TPI counter-1 -2, Mtb FBA inh conf 126* and GDH-TPI counter-2 98*.
`COc1ccccc1CNCc1cc(=O)oc2c(C)c(C)ccc12` gave FBA Mtb inh 5, PrPC surface inh -2, BJeLR viability 12, RecA intein inh -2 and GDH-TPI counter-1 0.

From PubChem BioAssay
